This is part of a sample that, as a whole, favours compounds with a hit. Of some 79,000 tested, about 15% had one in any assay. Unmarked numbers belong to inactive results. Activity calls are given as the source filed them. Rule as the data show it: active = growth inhibition above about 70%; inactive = the rest.
Key:
[1] = NCI Yeast Anticancer Drug Screen. Data for the rad50 strain (AID 155);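 also: 0% = growth of vehicle-only cultures of the same strain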; conditions: S. cerevisiae rad50 strain growth inhibition, hits give high values
Outline: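 Relative growth inhibition (compound vs vehicle) was measured in yeast with a defined repair-gene alteration.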

[2] = NCI Yeast Anticancer Drug Screen. Data for the mec2-1 strain (AID 157); conditions: S. cerevisiae mec2-1 strain, hits give high values
Outline: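 Mutant yeast (mec2-1) grown with compound; growth inhibition relative to vehicle control reported.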

[3] = NCI Yeast Anticancer Drug Screen. Data for the sgs1 mgt1 strain (AID 161);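 also: 0% = growth of cultures given vehicle only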; conditions: S. cerevisiae sgs1 mgt1 strain, hits give high values
Outline: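 Growth of a repair-deficient yeast mutant was monitored after compound treatment and expressed as inhibition relative to vehicle-treated cultures.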

[4] = NCI Yeast Anticancer Drug Screen. Data for the cln2 rad14 strain (AID 165);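 also: 0% = growth equal to vehicle treated cultures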; conditions: S. cerevisiae cln2 rad14 strain, hits give high values
Outline: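 Readout is yeast growth inhibition versus vehicle-treated controls, using a strain with cln2 and rad14 alterations exposed to compound.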

[5] = NCI Yeast Anticancer Drug Screen. Data for the bub3 strain (AID 167); conditions: S. cerevisiae bub3 mutant strain, hits give high values
Outline: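 Screening used yeast with an engineered genetic alteration affecting cell cycle control. Compound-exposed cultures were compared with vehicle cultures, and reduced growth was taken as inhibition.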

[6] = NCI Yeast Anticancer Drug Screen. Data for the mlh1 rad18 strain (AID 175); conditions: S. cerevisiae mlh1 rad18 strain growth inhibition, hits give high values
Outline: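 Genetically defined yeast (DNA repair-deficient) exposed to compounds; growth inhibition determined relative to vehicle.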

[7] = at 5.0 µM (retest, dose inferred, filed as 0.5)
[8] = at 50.0 µM (retest, dose inferred, filed as 5.0)

Compound	growth inhibition [1, 7] [%]	growth inhibition [1, 8]	growth inhibition ([1]; at 50.0 µM)	growth inhibition [2, 7] [%]	growth inhibition [2, 8]	growth inhibition ([2]; at 50.0 µM)	growth inhibition [3, 7]	growth inhibition [3, 8]	growth inhibition ([3]; at 50.0 µM)	growth inhibition [4, 7]	growth inhibition [4, 8]	growth inhibition ([4]; at 50.0 µM)	growth inhibition [5, 7]	growth inhibition [5, 8]	growth inhibition ([5]; at 50.0 µM)	growth inhibition [6, 7]	growth inhibition [6, 8]	growth inhibition ([6]; at 50.0 µM)
CC(C)(C)NCc1cc(Nc2ccnc3cc(Cl)ccc23)cc(-c2ccc(Cl)cc2)c1O	-6	19%	14.7%	-4	17%	-16.1%	-5%	-15%	-9.6%	-2%	18%	68.5%	7%	-8%	2.1%	-1%	22%	20.5%
C=CCN1/C(=C\C=C\c2ccc3cc(C)ccc3[n+]2CC=C)C=Cc2cc(C)ccc21	58	97% (active)	90.5% (active)	63	99% (active)	91.1% (active)	90% (active)	98% (active)	92.6% (active)	78% (active)	98% (active)	91.9% (active)	83% (active)	98% (active)	91% (active)	79% (active)	98% (active)	89.2% (active)
OC(c1cc(-c2ccccc2)nc2cc(Cl)ccc12)C1CCCCN1 (configuration not stated)	-2	-3%	8.7%	-3	3%	26.1%	-1%	-2%	37%	-5%	-4%	15%	-2%	-5%	75% (active)	-2%	-3%	53.6%
COC(=O)c1ccc(Cl)c(Cl)c1	1	20%	8.2%	-2	2%	6.75%	2%	11%	11.8%	1%	0%	75.3% (active)	12%	13%	22%	1%	17%	-0.65%
CC(C)COC(=O)c1ccc(NC(=O)CCl)cc1	0	93% (active)	62.1%	-1	94% (active)	29.9%	2%	95% (active)	62.3%	-7%	95% (active)	16.1%	0%	93% (active)	10%	3%	92% (active)	67.8%
CC(=O)NC1CCCCC1c1ccc(C2CCCCC2NC(C)=O)cc1 (configuration not stated)	-8	3%	-11.9%	-8	9%	-9.3%	-4%	19%	5.3%	-69%	-6%	66.8%	-4%	1%	-2.45%	3%	3%	1.9%
O=C1CSC(=Nc2ccc(F)cc2F)N1Cc1cccs1	44	92% (active)	80.2% (active)	36	98% (active)	78.2% (active)	39%	98% (active)	90.5% (active)	25%	63%	50.1%	41%	61%	86.2% (active)	47%	98% (active)	84.6% (active)
CCCCCCCCCCCCS(=O)(=O)CC(Br)C(=O)c1ccco1 (configuration not stated)	57	96% (active)	94.2% (active)	42	97% (active)	96.9% (active)	67%	96% (active)	95.3% (active)	12%	90% (active)	93.7% (active)	43%	95% (active)	95.1% (active)	68%	93% (active)	95.3% (active)
O=[N+]([O-])/C(Br)=C\c1ccc([N+](=O)[O-])cc1	19	99% (active)	99.4% (active)	4	100% (active)	96.8% (active)	9%	100% (active)	99.6% (active)	17%	99% (active)	92% (active)	40%	99% (active)	94.9% (active)	54%	99% (active)	99.5% (active)
